Potency and affinity values are given separately.
Legend:
Staphylococcus aureus = conditions: Concentration 20 uM; ASSAY_TEST Inhibition of Bacterial Growth; detection method Absorption (OD600); MEDIA CAMHB; plate type 384well; NBS; CORNING #3640; time 18 hr
Escherichia coli = conditions: Concentration 20 uM; ASSAY_TEST Inhibition of Bacterial Growth; detection method Absorption (OD600); MEDIA CAMHB; plate type 384well; NBS; CORNING #3640; time 18 hr

Compound	Inhibition (Staphylococcus aureus) [%]	Inhibition (Escherichia coli) [%]
Cc1nnc(NC(=O)c2cn(-c3ccccc3)nc2-c2ccccc2C)o1	8.57	8.61
CCc1ccc(S(=O)(=O)Nc2cc(CN3CCN(CCC(C)C)CC3)ccc2C)cc1	21.02	13.04
Cc1cc(C)c2cc(C(=O)NC3CCCCCCC3)[nH]c2c1	16.44	7.15
Clc1ccc(-n2cc(COc3ccnc4ccccc34)nn2)cc1	21.12	8.78
O=S(=O)(c1ccc(Cl)cc1)N1CCN(C(=S)NCc2ccco2)CC1	6.19	-1.38
Cc1ccc2[nH]c(C3CCCNC3)c(-c3ccncc3)c2c1.Cl.Cl (stereo unspecified)	42.59	2.54
O=C(NCCN1CCCC1)c1cc(NCCN2CCOCC2)nc2ccc(Cl)cc12	22.71	6.99
O=C1COCc2ccc(Br)cc2N1Cc1ccc(C(F)(F)F)cc1	12.84	10.17
O=C(Nc1cnc2ccccc2c1)c1cccc(-n2cnnn2)c1	5.61	-2.29
c1coc(CNc2nc(N3CCCCC3)nc3ccccc23)c1	13.52	5.17
Cc1cc(OCC(=O)NCc2ccccc2)c2cc(Br)ccc2n1	11.48	7.85
CCc1nc2ccc(C(=O)NCc3ccc4c(c3)OCO4)cn2c1N(C)Cc1cccs1	4.69	-1.74
Cc1cnc(N2CCN[C@@H](Cc3ccccc3)C2)nc1Oc1ccc(-n2ccnc2)cc1.Cl	11.48	-1.63
